# According to paper PMC9911399, “Two distinct binding modes provide the RNA-binding protein RbFox with extraordinary sequence specificity”:
# Positions count from the first letter of the chain named. In all, about 16,000 sequences were measured (“ka relative to ugcaugu”: median about 0.096, highest 2% from about 0.35 on). The entries come from a sample that favours the highest values as a whole.
# T1: RBFOX1 RRM RbFoxmut (Fox-RRM*) (Homo sapiens, UniProt Q9NWB1 109-208, R118D;E147R;N151S;E152T)
# T1 sequence: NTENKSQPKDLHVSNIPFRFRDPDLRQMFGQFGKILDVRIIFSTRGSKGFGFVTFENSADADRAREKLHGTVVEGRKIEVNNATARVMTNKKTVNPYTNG
# B1: UCUGGGU (DNA:RNA)
# RNA: GGGAGACCGGAAUUCAGAUUGUCCUCUGGGUUUAAAUCCCGUCGUAGCCACCA
# DNA 1: CAATCTGAATTCCGGTCTCCC
# DNA 2: TGGTGGCTACGACGGGATT
# B2: GUGGUUC (DNA:RNA)
# RNA: B1 RNA with U25G, C26U, U27G, G29U, G30U, U31C
# DNA 1: CAATCTGAATTCCGGTCTCCC
# DNA 2: TGGTGGCTACGACGGGATT
# B3: AGCGCCG (DNA:RNA)
# RNA: B1 RNA with U25A, C26G, U27C, G29C, G30C, U31G
# DNA 1: CAATCTGAATTCCGGTCTCCC
# DNA 2: TGGTGGCTACGACGGGATT
# B4: ACACACC (DNA:RNA)
# RNA: B1 RNA with U25A, U27A, G28C, G29A, G30C, U31C
# DNA 1: CAATCTGAATTCCGGTCTCCC
# DNA 2: TGGTGGCTACGACGGGATT
# B5: UGUGUAA (DNA:RNA)
# RNA: B1 RNA with C26G, G29U, G30A, U31A
# DNA 1: CAATCTGAATTCCGGTCTCCC
# DNA 2: TGGTGGCTACGACGGGATT
# B6: CAACCGG (DNA:RNA)
# RNA: B1 RNA with U25C, C26A, U27A, G28C, G29C, U31G
# DNA 1: CAATCTGAATTCCGGTCTCCC
# DNA 2: TGGTGGCTACGACGGGATT
# B7: CUACAAU (DNA:RNA)
# RNA: B1 RNA with U25C, C26U, U27A, G28C, G29A, G30A
# DNA 1: CAATCTGAATTCCGGTCTCCC
# DNA 2: TGGTGGCTACGACGGGATT
# B8: CGGCAAU (DNA:RNA)
# RNA: B1 RNA with U25C, C26G, U27G, G28C, G29A, G30A
# DNA 1: CAATCTGAATTCCGGTCTCCC
# DNA 2: TGGTGGCTACGACGGGATT
# B9: UUGGUUU (DNA:RNA)
# RNA: B1 RNA with C26U, U27G, G29U, G30U
# DNA 1: CAATCTGAATTCCGGTCTCCC
# DNA 2: TGGTGGCTACGACGGGATT
# B10: CGAUGUA (DNA:RNA)
# RNA: B1 RNA with U25C, C26G, U27A, G28U, G30U, U31A
# DNA 1: CAATCTGAATTCCGGTCTCCC
# DNA 2: TGGTGGCTACGACGGGATT
# B11: CGUUGUA (DNA:RNA)
# RNA: B1 RNA with U25C, C26G, G28U, G30U, U31A
# DNA 1: CAATCTGAATTCCGGTCTCCC
# DNA 2: TGGTGGCTACGACGGGATT
# B12: GAUUGUA (DNA:RNA)
# RNA: B1 RNA with U25G, C26A, G28U, G30U, U31A
# DNA 1: CAATCTGAATTCCGGTCTCCC
# DNA 2: TGGTGGCTACGACGGGATT
# B13: GUAUGUA (DNA:RNA)
# RNA: B1 RNA with U25G, C26U, U27A, G28U, G30U, U31A
# DNA 1: CAATCTGAATTCCGGTCTCCC
# DNA 2: TGGTGGCTACGACGGGATT
# B14: GUCCGUA (DNA:RNA)
# RNA: B1 RNA with U25G, C26U, U27C, G28C, G30U, U31A
# DNA 1: CAATCTGAATTCCGGTCTCCC
# DNA 2: TGGTGGCTACGACGGGATT
# B15: CUAUGUA (DNA:RNA)
# RNA: B1 RNA with U25C, C26U, U27A, G28U, G30U, U31A
# DNA 1: CAATCTGAATTCCGGTCTCCC
# DNA 2: TGGTGGCTACGACGGGATT
# B16: GCAUGUA (DNA:RNA)
# RNA: B1 RNA with U25G, U27A, G28U, G30U, U31A
# DNA 1: CAATCTGAATTCCGGTCTCCC
# DNA 2: TGGTGGCTACGACGGGATT
# B17: GUUUGUA (DNA:RNA)
# RNA: B1 RNA with U25G, C26U, G28U, G30U, U31A
# DNA 1: CAATCTGAATTCCGGTCTCCC
# DNA 2: TGGTGGCTACGACGGGATT
# B18: GAAUGUA (DNA:RNA)
# RNA: B1 RNA with U25G, C26A, U27A, G28U, G30U, U31A
# DNA 1: CAATCTGAATTCCGGTCTCCC
# DNA 2: TGGTGGCTACGACGGGATT
# Target: T1, RBFOX1 RRM RbFoxmut (Fox-RRM*)
# Experiment: EMSA; HiTS-Eq, 1 nM pool, 10 min; buffer printed only for the single-RNA assays: 10 mM Tris pH 7.5, 150 mM NaCl, 3.4 mM EDTA, 0.001% NP-40, 30 C
# Settings: tags: His6 N-terminal (pET28a); label: 5' 32P
# In short: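 Purified RbFox RRM (wild type or mutant) was equilibrated for 10 min in 50 µL with 1 nM of a 5′-radiolabelled pool of RNA with 7 randomized nucleotides, its flanks annealed to DNA oligonucleotides, across increasing protein concentrations. Free RNA was separated by 8% native PAGE, excised, reverse-transcribed, PCR-barcoded and sequenced on an Illumina HiSeq 2500. Relative association constants came from read-count changes of each variant against the control reaction, normalised to the cognate motif.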
row,Binder,binding signal
1,B1,0.0963 KA relative to UGCAUGU
2,B2,0.283 KA relative to UGCAUGU
3,B3,0.116 KA relative to UGCAUGU
4,B4,0.0425 KA relative to UGCAUGU
5,B5,0.111 KA relative to UGCAUGU
6,B6,0.0516 KA relative to UGCAUGU
7,B7,0.0289 KA relative to UGCAUGU
8,B8,0.053 KA relative to UGCAUGU
9,B9,0.1 KA relative to UGCAUGU
10,B10,0.202 KA relative to UGCAUGU
11,B11,0.258 KA relative to UGCAUGU
12,B12,0.284 KA relative to UGCAUGU
13,B13,0.63 KA relative to UGCAUGU
14,B14,0.12 KA relative to UGCAUGU
15,B15,0.198 KA relative to UGCAUGU
16,B16,1.04 KA relative to UGCAUGU
17,B17,0.446 KA relative to UGCAUGU
18,B18,1.18 KA relative to UGCAUGU
